# In the supplement of paper PMC8975748:
# Structures can show the parent of a compound that is named as a salt.
# System: Saccharomyces cerevisiae BY4741 SeMeCo community
# Assay: z-score of subpopulation abundance vs DMSO median, subpopulation auxotrophic for HU; higher = larger share of this subpopulation than in DMSO controls
# Details: 10 µM; 24 h; SM minimal medium; subpopulation (auxotrophy): HU
# In short: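 Cells of a Saccharomyces cerevisiae BY4741 community, carrying four plasmids that each restored one auxotrophy and encoded a distinct fluorescent protein, were pre-grown overnight to OD600 1.0 and diluted to 0.3. A 70 µl volume was added to 384-well plates acoustically predosed with library drugs (10 µM final) and grown 24 h in minimal SM medium. After paraformaldehyde fixation, automated confocal microscopy was used, with single-auxotroph fluorescent strains for thresholds and autofluorescence correction. The abundance of each subpopulation was scored as a z-score against the vehicle-well median.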
row,SMILES,z-score of subpopulation abundance
1,CCCCOc1cc(C(=O)NCCN(CC)CC)c2ccccc2n1 [Dibucaine HCl],-0.13
2,Clc1ccc(CSC(Cn2ccnc2)c2ccc(Cl)cc2Cl)cc1 (stereo not drawn) [Sulconazole Nitrate],14.1
3,COc1ccc(C2CNC(=O)C2)cc1OC1CCCC1 (stereo not drawn) [Rolipram],-0.85
4,C[C@]12CC[C@@H]3c4ccc(O)cc4CC[C@H]3[C@@H]1CC[C@@H]2OC(=O)CCC1CCCC1 [Estradiol Cypionate],0.6
5,C[C@@H](NCCCc1cccc(C(F)(F)F)c1)c1cccc2ccccc12 [Cinacalcet HCl],-1.71
6,Cc1cc(/C=C/c2ccc3cc(N(C)C)ccc3[n+]2C)c(C)n1-c1ccccc1 [pyrvinium],-0.67
7,CC(C)Cc1ccc(C(C)C(=O)O)cc1 (stereo not drawn) [Ibuprofen Lysine],-2.64
8,O=C(Cn1cnnn1)N[C@@H]1C(=O)N2C(C(=O)O)=C(CSc3nncs3)CS[C@H]12 [Ceftezole sodium],0.45
9,CC[N+](C)(C)c1cccc(O)c1 [Edrophonium chloride],-0.07
10,Nc1ccc(S(N)(=O)=O)cc1 [Sulfanilamide],-1.15
11,CCCN(CCC)CCc1cccc2c1CC(=O)N2 [Ropinirole HCl],0.41
12,CN(C)CCCC1(c2ccc(F)cc2)OCc2cc(C#N)ccc21 (stereo not drawn) [Citalopram HBr],0.64
13,CN1CCCN=C1/C=C/c1cccs1 [Pyrantel Pamoate],0.04
14,CN(C)CCC[C@@]1(c2ccc(F)cc2)OCc2cc(C#N)ccc21 [Escitalopram Oxalate],-0.95
15,CCCCCC(=O)O[C@]1(C(C)=O)CC[C@H]2[C@@H]3CCC4=CC(=O)CC[C@]4(C)[C@H]3CC[C@@]21C [Hydroxyprogesterone caproate],1.19
16,C[C@]12CCC(=O)C=C1[C@@H]1C[C@@H]1[C@H]1[C@@H]3[C@@H]4C[C@@H]4[C@@]4(CCC(=O)O4)[C@@]3(C)CC[C@@H]12 [Drospirenone],0.03
17,CC[C@H]1OC(=O)[C@H](C)[C@@H](O[C@H]2C[C@@](C)(OC)[C@@H](O)[C@H](C)O2)[C@H](C)[C@@H](O[C@@H]2O[C@H](C)C[C@H](N(C)C)[C@H]2O)[C@](C)(O)C[C@@H](C)/C(=N\OCOCCOC)[C@H](C)[C@@H](O)[C@]1(C)O [Roxithromycin],0.46

row,SMILES,z-score of subpopulation abundance
1,CC(=O)N[C@H]1[C@H]([C@H](O)[C@H](O)CO)OC(C(=O)O)=C[C@@H]1NC(=N)N [Zanamivir],-0.41
2,CCOc1cc(N)c([N+](=O)[O-])cc1C(=O)NC1CCN(CC2CC=CCC2)CC1 (stereo not drawn) [Cinitapride Hydrogen Tartrate],0.74
3,CC(C)c1c(C(=O)Nc2ccccc2)c(-c2ccccc2)c(-c2ccc(F)cc2)n1CC[C@@H](O)C[C@@H](O)CC(=O)O [Atorvastatin],2.62
4,COc1ccc(C(C)=O)c(O)c1 [Paeonol],0.44
5,NC12CC3CC(CC(C3)C1)C2 [Amantadine],-0.15
6,COC(=O)C1=C(C)NC(C)=C(C(=O)OC(C)(C)CN(C)CCC(c2ccccc2)c2ccccc2)C1c1cccc([N+](=O)[O-])c1 (stereo not drawn) [Lercanidipine],0.16
7,NC1CCN(c2nc3c(cc2F)c(=O)c(C(=O)O)cn3-c2ccc(F)cc2F)C1 (stereo not drawn) [Tosufloxacin p-Toluenesulfonate Hydrate],-0.62
8,CC1(C)S[C@@H]2[C@H](NC(=O)[C@H](N)c3ccc(O)cc3)C(=O)N2[C@H]1C(=O)O [Amoxicillin],0.65
9,CCC1=C(C)CN(C(=O)NCCc2ccc(S(=O)(=O)NC(=O)N[C@H]3CC[C@H](C)CC3)cc2)C1=O [Glimepiride],0.22
10,O=C(O)c1ccccc1C(=O)Nc1ccc(S(=O)(=O)Nc2nccs2)cc1 [Phthalylsulfathiazole],1.23
11,Cc1ccc(Sc2ccccc2N2CCNCC2)c(C)c1 [Vortioxetine],0.9
12,Clc1ccc(CCC(Cn2ccnc2)Sc2c(Cl)cccc2Cl)cc1 (stereo not drawn) [Butoconazole nitrate],13.3
13,CC[C@@H]1/C=C(\C)C[C@H](C)C[C@H](OC)[C@H]2O[C@@](O)(C(=O)C(=O)N3CCCC[C@H]3C(=O)O[C@H](/C(C)=C/[C@@H]3CC[C@H](Cl)[C@H](OC)C3)[C@H](C)[C@@H](O)CC1=O)[C@H](C)C[C@@H]2OC [Pimecrolimus],-0.6
14,CN(Cc1cnc2nc(N)nc(N)c2n1)c1ccc(C(=O)N[C@@H](CCC(=O)O)C(=O)O)cc1 [Methotrexate],1.71
15,CCC[S+]([O-])c1ccc2[nH]c(NC(=O)OC)nc2c1 (stereo not drawn) [Albendazole Oxide],-0.21
16,COC(=O)C1=C(C)NC(C)=C(C(=O)OC)C1c1ccccc1[N+](=O)[O-] [Nifedipine],-0.68
